Laboratory results: PubChem BioAssay AID1645838 (ICCB-Longwood Screening Facility, Harvard Medical School, 2021)
Where “and” joins values, the source holds several entries; their conditions need not be identical. Identical values can stand only once. In all, about 2,000 compounds went through this assay and about 100 (5%) were called active. The sample holds actives, similar compounds and a random draw of the others, so the mix is not that of the screen. Rule as the data show it: active = z-score above about 2; inactive = the rest. The source holds several records for some structures; these can differ, active in one and inactive in another.

Test: modulators of mitochondrial supercomplex assembly, cell-based, luminescence, Hoechst nuclei count (AID 1645838);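 also: control cybrid cells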;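 as to z-score: higher means more mitochondrial supercomplex formation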
Conditions: Cells, luminescence/Hoechst cell count ratio, supercomplex reporter; for z-score: stronger effect = higher value; for cell count: measured here: cell number, Hoechst nuclei count
[1] = library stock concentration (final well concentration not given) 46 uM
[2] = library stock concentration (final well concentration not given) 278 uM
[3] = library stock concentration (final well concentration not given) 1.67 mM
[4] = library stock concentration (final well concentration not given) 10 mM
[5] = library stock concentration (final well concentration not given) 80 uM
[6] = library stock concentration (final well concentration not given) 400 uM
[7] = library stock concentration (final well concentration not given) 2 mM

CCCCC[C@@](C)(O)/C=C/[C@H]1C(=O)C[C@H](O)[C@@H]1C/C=C\CCCC(=O)O
z-score: -0.768 (inactive)
cell count: 5670

O=c1ncccn1C1OC(CO)C(O)C1O (stereo not given)
z-score [1]: -0.336 (inactive)
z-score [2]: -0.313 (inactive)
z-score [3]: -0.302 (inactive)
z-score [4]: 0.386 (inactive)
cell count [1]: 5670
cell count [2]: 5220
cell count [3]: 4780
cell count [4]: 3500

c1cc2c(cc1C1CCCCC1)c1c3n2CCNC3CCC1 (stereo not given)
z-score [1]: -0.207 (inactive)
z-score [2]: -0.279 (inactive)
z-score [3]: 0.239 (inactive)
z-score [4]: 3.28 (active)
cell count [1]: 6430
cell count [2]: 6250
cell count [3]: 6160
cell count [4]: 4320

CCCCCCCC/C=C\CCCCCCCC(=O)NCCS(=O)(=O)O
z-score: -0.251 (inactive)
cell count: 5290

CCCCCCCCCCCCC/C=C/[C@H](O)[C@@H](CO)NC(=O)CCCCCCCCCCCCCCCCCCCCCCC
z-score: 0.79 (inactive)
cell count: 5520

O=C(O)CCC/C=C\CC1C2CCC(O2)C1CNNC(=O)Nc1ccccc1 (stereo not given)
z-score: -0.631 (inactive)
cell count: 5630

Cc1ccc(C(=O)Nc2cccc(C(F)(F)F)c2)cc1Nc1cncc(C(N)=O)c1
z-score [5]: -0.656 (inactive)
z-score [6]: -0.351 (inactive)
z-score [7]: -0.861 (inactive)
z-score [4]: -0.825 (inactive)
cell count [5]: 4950
cell count [6]: 4630
cell count [7]: 5070
cell count [4]: 4410

Cc1ccc(C(=O)Nc2cccc(C(F)(F)F)c2)cc1Nc1nc(-c2cccnc2)nc2c1cnn2C
outcome (library stock 10 mM): inactive; censored for cell count
z-score [5]: -0.121 (inactive)
z-score [6]: 0.0935 (inactive)
z-score [7]: 1.5 (inactive)
cell count [5]: 5540
cell count [6]: 5440
cell count [7]: 3810

Cc1ccc(NC(=O)c2cccc(C(C)(C)C#N)c2)cc1Nc1ccc2ncn(C)c(=O)c2c1
outcome (library stock 10 mM): inactive; censored for cell count
z-score [1]: -0.155 (inactive)
z-score [5]: 1.5 (inactive)
z-score [2]: 0.171 (inactive)
z-score [6]: 1.71 (inactive)
z-score [3]: 0.888 (inactive)
z-score [7]: 2.43 (active)
z-score [4]: 3.11 (active)
cell count [1]: 6500
cell count [5]: 3700
cell count [2]: 6060
cell count [6]: 3410
cell count [3]: 4330
cell count [7]: 2280
cell count [4]: 1960

CCCCC(C)(C)[C@H](O)/C=C/[C@@H]1[C@@H](C/C=C\CCCC(=O)O)[C@@H](O)C[C@H]1O
z-score: -0.23 (inactive)
cell count: 5200

CCCCC/C=C\C=C\C(O)CCCCCCCC(=O)OC[C@@H](COC(=O)CCCCCCC/C=C\C=C\C(O)CCCCC)OC(=O)CCCCCCC/C=C\C=C\C(O)CCCCC (stereo not given in full)
z-score: -0.295 (inactive)
cell count: 5700

CC(=O)c1ccc2c(c1)c1cc(C(C)=O)ccc1n2CCNC(C)C
outcome (library stock 2 mM): inactive; censored for cell count
outcome (library stock 10 mM): inactive; censored for cell count
z-score [5]: 0.38 (inactive)
z-score [6]: 4.83 (active)
cell count [5]: 5240
cell count [6]: 2850

CCCCCC(=O)CC[C@@H]1[C@@H](C/C=C\CCCC(=O)O)[C@@H](O)C[C@H]1O
z-score: 0.125 (inactive)
cell count: 5560

CCCCCCCCCCCCCCCCCCOC[C@H](COP(=O)([O-])OCC[N+](C)(C)C)OC(C)=O
z-score: -1.9 (inactive)
cell count: 5980

CCN(CC)Cc1ccc(C(=O)N(CCc2ccccc2OC)C2CCNC2)cc1 (stereo not given)
z-score [5]: 0.157 (inactive)
z-score [6]: 0.267 (inactive)
z-score [7]: 0.915 (inactive)
z-score [4]: 3.1 (active)
cell count [5]: 5850
cell count [6]: 5490
cell count [7]: 4680
cell count [4]: 3340

C[C@@H]1C[C@H]2O[C@@H]2/C=C\C=C\C(=O)Cc2c(Cl)c(O)cc(O)c2C(=O)O1
outcome: inactive; censored for cell count

CCOc1cc(CC(=O)NC(CC(C)C)c2ccccc2N2CCCCC2)ccc1C(=O)O (stereo not given)
z-score [1]: -0.125 (inactive)
z-score [2]: -0.238 (inactive)
z-score [3]: -0.332 (inactive)
z-score [4]: -0.204 (inactive)
cell count [1]: 4820
cell count [2]: 5070
cell count [3]: 5220
cell count [4]: 4740

O=C(O)C1CCC(c2cc3cccnc3c(-c3cccc(F)c3)n2)CC1 (stereo not given)
z-score [1]: 0.62 (inactive)
z-score [2]: 1.24 (inactive)
z-score [3]: 1.5 (inactive)
z-score [4]: 1.76 (inactive)
cell count [1]: 6220
cell count [2]: 6290
cell count [3]: 5980
cell count [4]: 6420

COc1cccc2cc(-c3nc(C4CCC(C(=O)O)CC4)n4ncnc(N)c34)[nH]c12 (stereo not given)
outcome (library stock 10 mM): inactive; censored for cell count
z-score [5]: -0.563 (inactive) and 0.107 (inactive)
z-score [6]: -0.188 (inactive) and 0.529 (inactive)
z-score [7]: 1.25 (inactive) and 2.27 (active)
cell count [5]: 4660 and 5660
cell count [6]: 3600 and 4570
cell count [7]: 2190 and 2510

COc1ccc(/C=C/c2cc(O)cc(O)c2)cc1O
outcome: inactive; censored for cell count

CN(c1ccccc1CNc1nc(Nc2ccc3c(c2)CC(=O)N3)ncc1C(F)(F)F)S(C)(=O)=O
outcome (library stock 2 mM): inactive; censored for cell count
outcome (library stock 10 mM): inactive; censored for cell count
z-score [5]: 0.0927 (inactive)
z-score [6]: 0.505 (inactive)
cell count [5]: 4980
cell count [6]: 4440

C=CCn1c(=O)c2cnc(Nc3ccc(N4CCN(C)CC4)cc3)nc2n1-c1cccc(C(C)(C)O)n1
outcome (library stock 1.67 mM): inactive; censored for cell count
outcome (library stock 10 mM): inactive; censored for cell count
z-score [1]: -0.147 (inactive)
z-score [2]: -0.118 (inactive)
cell count [1]: 4940
cell count [2]: 4830

Cc1cnc(Nc2ccc(OCCN3CCCC3)cc2)nc1Nc1cccc(S(=O)(=O)NC(C)(C)C)c1
outcome (library stock 10 mM): inactive; censored for cell count
z-score [1]: -0.00359 (inactive)
z-score [2]: -0.105 (inactive)
z-score [3]: 5.46 (active)
cell count [1]: 4980
cell count [2]: 5010
cell count [3]: 2610
